# Screening results from PubChem BioAssay.
# The sample as a whole holds a higher share of hits than the screen did.
# IDE exosite FP: insulin-degrading enzyme (human) exo-site inhibition. P14735. 6.3% of 17,000 active. AID 1259349. z-score at 20 µM. purified IDE, FL-6b probe fluorescence polarization; stronger effect = lower value;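 active = z-score of -3 or lower, meaning strong loss of probe binding signal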;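 also: His-tagged human IDE residues 42-1019 made in E. coli with 30 nM FL-6b probe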
# Target sequence (P14735 42-1019 limits assumed): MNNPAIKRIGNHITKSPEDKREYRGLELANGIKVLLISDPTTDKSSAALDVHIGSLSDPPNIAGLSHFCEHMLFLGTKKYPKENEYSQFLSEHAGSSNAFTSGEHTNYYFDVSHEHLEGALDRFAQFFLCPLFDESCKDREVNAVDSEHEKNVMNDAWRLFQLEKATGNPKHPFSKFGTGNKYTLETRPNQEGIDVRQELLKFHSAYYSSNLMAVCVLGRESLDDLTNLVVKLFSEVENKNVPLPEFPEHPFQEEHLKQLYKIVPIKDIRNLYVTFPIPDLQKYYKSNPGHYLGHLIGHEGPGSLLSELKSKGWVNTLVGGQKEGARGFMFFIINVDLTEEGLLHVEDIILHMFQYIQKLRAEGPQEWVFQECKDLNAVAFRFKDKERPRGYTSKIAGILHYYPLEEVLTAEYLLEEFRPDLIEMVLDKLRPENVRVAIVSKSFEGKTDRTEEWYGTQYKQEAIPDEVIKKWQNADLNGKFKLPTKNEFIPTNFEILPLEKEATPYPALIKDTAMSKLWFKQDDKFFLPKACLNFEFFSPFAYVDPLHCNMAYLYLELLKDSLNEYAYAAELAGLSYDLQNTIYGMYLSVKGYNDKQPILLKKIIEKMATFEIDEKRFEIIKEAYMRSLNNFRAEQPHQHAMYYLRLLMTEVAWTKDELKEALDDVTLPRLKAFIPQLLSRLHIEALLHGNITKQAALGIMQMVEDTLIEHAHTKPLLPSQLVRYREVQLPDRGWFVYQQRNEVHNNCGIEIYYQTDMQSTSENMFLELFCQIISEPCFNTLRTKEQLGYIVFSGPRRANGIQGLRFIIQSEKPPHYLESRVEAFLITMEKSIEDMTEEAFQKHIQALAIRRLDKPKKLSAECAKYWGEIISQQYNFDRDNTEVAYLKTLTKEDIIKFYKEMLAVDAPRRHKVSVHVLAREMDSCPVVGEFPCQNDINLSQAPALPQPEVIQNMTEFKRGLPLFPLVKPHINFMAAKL
# * marks the source's active call; other numbers are inactive results; ! = not confirmed by another sample.
SMILES,IDE exosite FP
COc1cccc(-c2ccccc2[C@@H]2[C@H](C#N)N(C(=O)Cc3ccccc3)[C@H]2CO)c1,0.95
O=C1NCCOCc2cn(nn2)CC[C@@H]1Cc1ccc(F)cc1,1.4
Cc1cccc(-c2ccc([C@@H]3[C@@H](CO)N4CCCCN(S(=O)(=O)c5cccc(C)c5)C[C@@H]34)cc2)c1,-9.8*
O=C(c1ccncc1)N1CC2(C1)[C@@H](c1ccccc1)[C@@H](CO)N2CC1CC1,-0.48
C[C@H](CO)N1C[C@H](C)[C@@H](CN(C)C(=O)Nc2ccc3c(c2)OCO3)OCCCC[C@H](C)Oc2ccc(NS(=O)(=O)c3ccc(F)cc3)cc2C1=O,1.4
O=C(c1cnccn1)N1CC(=O)N2[C@H](CO)[C@@H](c3ccc(-c4ccccc4)cc3)[C@H]2C1,-0.27
O=C(c1ccccn1)N1CC(=O)N2[C@H](CO)[C@H](c3ccc(C#Cc4ccccc4)cc3)[C@H]2C1,-14*
O=C(C[C@H]1C[C@H]2c3cc(NC(=O)c4ccc5c(c4)OCO5)ccc3O[C@H]2[C@@H](CO)O1)NCCN1CCCCC1,-0.42
N#C[C@@H]1[C@@H](c2ccc(-c3ccccc3)cc2)[C@@H](CO)N1C(=O)Cc1ccncc1,-4*
O=C1CN(S(=O)(=O)c2ccccc2)C[C@@H]2[C@H](c3ccc(C#CCc4ccccc4)cc3)[C@@H](CO)N12,1.7
N#C[C@H]1[C@H](c2ccccc2)[C@@H](CO)N1C(=O)CN1CCOCC1,4.7
CS(=O)(=O)N1CC(=O)N2[C@H](CO)[C@H](c3ccc(Br)cc3)[C@@H]2C1,-0.52
COCC(=O)N1CCCCN2[C@H](C1)[C@H](c1ccc(C#Cc3ccc(OC)cc3)cc1)[C@@H]2CO,1.8
COc1ccc(S(=O)(=O)N2CC3(CN(C(=O)c4cccnc4)[C@@H](CO)c4c3c3ccc(OC)cc3n4C)C2)cc1,-0.17
Cc1ccccc1-c1ccc([C@H]2[C@H](CO)N3CCCCN(S(C)(=O)=O)C[C@@H]23)cc1,-4.6*
O=C(c1ccc(F)cc1)N1CC(=O)N2[C@@H](CO)[C@H](c3ccc(-c4ccccc4F)cc3)[C@@H]2C1,2.1
OC[C@H]1[C@@H](c2ccc(-c3ccc(F)cc3)cc2)[C@H]2CN(Cc3ccncc3)CCCCN21,4
CCCNC(=O)Nc1ccc2c(c1)C(=O)N(C)[C@H]1CC[C@H](CC(=O)Nc3cc(F)ccc3F)O[C@@H]1CO2,0.59
COc1ccc2c3c([nH]c2c1)[C@@H](CO)N(C(C)=O)CC31CCN(C(=O)c2ccc3c(c2)OCO3)CC1,0.18
CN(C)C(=O)c1ccc(-c2ccc([C@H]3[C@@H](CO)N4CCCCN(C(=O)C5CC5)C[C@H]34)cc2)cc1,3.7
O=C(c1ccc(F)cc1)N1CC(=O)N2[C@H](CO)[C@H](c3ccc(-c4ccccc4F)cc3)[C@H]2C1,3
COc1ccc(C#Cc2ccc([C@@H]3[C@H]4CN(C(=O)c5ccccc5)CC(=O)N4[C@H]3CO)cc2)cc1,2.1
CO[C@H]1CN(C)C(=O)c2cc(NC(=O)c3ccc(Oc4ccccc4)cc3)ccc2OC[C@@H](C)NC[C@H]1C,-7.9*
CN(C)C(=O)c1cccc(-c2ccc(C3[C@H]4CNC[C@@H]3N4C(=O)NC3CCCC3)cc2)c1 (stereo not given in full),5.7
COc1ccccc1-c1ccc([C@H]2[C@@H](CO)N3CCCCN(C(=O)c4cccnc4)C[C@H]23)cc1,-13*
SMILES,IDE exosite FP
CN(C)C(=O)c1cccc(-c2ccc(C3[C@@H]4CN(C(=O)c5cnccn5)C[C@H]3N4)cc2)c1 (stereo not given in full),0.092
O=C(C[C@H]1CC[C@@H]2NC[C@@H](O)COC[C@H]2O1)Nc1ccc(-c2ccccc2)cc1,-1.4
OC[C@H]1[C@@H](c2ccc(-c3ccc(F)cc3)cc2)[C@H]2CN(CCC(F)(F)F)CCCCN21,1.7
CC(=O)NC[C@H]1[C@@H](c2ccc(-c3cccnc3)cc2)[C@H](CO)N1C(=O)C1CC1,0.075
COc1cccc(S(=O)(=O)N[C@@H]2CC[C@@H](CC(=O)NC3Cc4ccccc4C3)O[C@H]2CO)c1,0.56
COc1cccc(S(=O)(=O)N[C@@H]2CC[C@@H](CC(=O)NC3Cc4ccccc4C3)O[C@@H]2CO)c1,-1.3
O=C(Nc1cccc(F)c1)N1CCCCN2[C@H](CO)[C@H](c3ccc(-c4ccccc4F)cc3)[C@H]2C1,1.7
CN(C)C(=O)C[C@@H]1C=C[C@@H](NC(=O)c2ccc(F)cc2)[C@H](CO)O1,2.3
COCC#Cc1ccc([C@@H]2[C@@H](CO)N3CCCCN(Cc4ccncc4)C[C@H]23)cc1,2.6
CN1CCN(C(=O)c2cc3c(c(-c4cccc(C#CCC5CCCC5)c4)n2)[C@H](CCO)N(S(=O)C(C)(C)C)C3)CC1 (stereo not given in full),-0.25
O=C(NC1CCCC1)N1CCCCN2[C@H](CO)[C@@H](c3ccc(-c4ccncc4)cc3)[C@H]2C1,4.7
C[C@H](CO)N1C[C@H](C)[C@H](CN(C)S(C)(=O)=O)OCCCC[C@H](C)Oc2ccc(NC(=O)NC3CCCCC3)cc2C1=O,0.17
OC[C@@H]1[C@@H](c2ccc(-c3ccccc3)cc2)[C@H]2CN(Cc3cncnc3)CCCCN12,2.7
C/C=C/c1ccc([C@H]2[C@@H](CO)N(C(C)=O)[C@@H]2CN(CCC)C(C)=O)cc1,1.9
Cc1noc(C)c1S(=O)(=O)Nc1ccc2c(c1)CC(=O)N([C@H](C)CO)C[C@H](C)[C@H](CN(C)Cc1ccc(Oc3ccccc3)cc1)O2,0.079
CC(C)NC(=O)N1CCCCN2[C@H](C1)[C@H](c1ccc(C#C[C@@H](C)O)cc1)[C@@H]2CO,1.2
CC(C)NC(=O)N1CC(=O)N2[C@H](C1)[C@H](c1ccc(/C=C/c3ccccc3)cc1)[C@@H]2CO,-3.8*
C[C@@H](NC(=O)C[C@@H]1C=C[C@@H](NS(=O)(=O)c2cccc(F)c2)[C@H](CO)O1)c1ccccc1,0.62
COc1ccccc1C#Cc1ccc([C@H]2[C@@H](CO)N3CCCCN(S(C)(=O)=O)C[C@H]23)cc1,-9.9*
C/C=C/c1ccc([C@@H]2[C@@H](C#N)N(C(=O)NC3CCCC3)[C@@H]2CO)cc1,2.8
CC(C)(C)[S@](=O)N1Cc2cc(C(=O)NCC(F)(F)F)nc(-c3cccc(-c4cccc(F)c4)c3)c2[C@@H]1CCO,-0.59
Cn1cnc(S(=O)(=O)N2CCCCN3[C@H](C2)[C@H](c2ccc(-c4ccccc4F)cc2)[C@@H]3CO)c1,1.3
O=C(c1cccc(F)c1)N1CC2(C1)[C@@H](c1ccccc1)[C@@H](CO)N2C(=O)C1CCCCC1,-2.8
O=C(c1ccccn1)N1CC(=O)N2[C@H](CO)[C@H](c3ccc(C#Cc4ccccc4)cc3)[C@@H]2C1,-5.8*
COc1cc(CN2CC3(CCN(C(=O)c4cccnc4)CC3)c3c([nH]c4cc(OC)ccc34)[C@@H]2CO)cc(OC)c1,-4.1*
SMILES,IDE exosite FP
C/C=C/c1ccc([C@H]2[C@@H](CO)N(S(C)(=O)=O)[C@@H]2CN(CCC)C(C)=O)cc1,-0.025
O=C(C1CCCCC1)N1CC(=O)N2[C@@H](CO)[C@H](c3ccc(-c4ccccc4F)cc3)[C@@H]2C1,-1.2
O=C(C1CCCCC1)N1CC(=O)N2[C@H](CO)[C@H](c3ccc(-c4ccccc4F)cc3)[C@@H]2C1,-1.7
CO[C@@H]1CN(C)C(=O)c2ccc(NC(=O)C3CCC3)cc2OC[C@@H](C)N(Cc2ccccn2)C[C@H]1C,1.7
O=C(c1cnccn1)N1CC(=O)N2[C@H](CO)[C@H](c3ccc(C#CCc4ccccc4)cc3)[C@@H]2C1,-0.92
CN1c2ccc(-c3ccc(C#N)cc3)cc2[C@H]2[C@H](CCN2S(=O)(=O)c2ccc(F)cc2)[C@H]1CO,2.1
